As a reminder, the inhibition is the change of the read-out against control, counted positive when it falls.

The results in this text go back to PubChem BioAssay AID1212 (NMMLSC, 2008).

A number with no mark means an inactive call. Activity calls are given as the source filed them.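 How the source made its calls: active means blocks over 60% of fluorescent estradiol binding at 10 µM; inactive means the rest.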

The target of the experiment is G-protein coupled estrogen receptor 1 (Homo sapiens) (UniProt Q99527). Briefly: GPR30 competitive binders vs fluorescent estrogen, primary screen, cell-based, Cos7 GPR30-GFP, flow cytometry, 10 µM (AID 1212). To be noted: fluorescent estrogen competition, at 10 µM; hits give high values. A general note: A flow cytometer gives signals particle by particle.
Regarding `CCCCc1cc2c(=O)c(-c3ccccn3)coc2cc1O`, the inhibition was 3%.
For `Cc1oc2ccc(OCC#N)cc2c1C(=O)OC(C)C`, the result was inactive.
In the case of `CCOc1cc2c(c([N+](=O)[O-])c1)NC(c1ccc(Cl)cc1)C1CC=CC21` (stereo unspecified), the molecule was called inactive.
Same read-out and setting: under `Oc1ccc2c(c1)c1c3n2CCNC3CCC1` (stereo unspecified) stands “inactive”; under `CC1(C)CC(=O)c2cn(-c3ccc(Cl)cc3)c(=N)c(C#N)c2C1`, “inactive”.
Take `CCc1cc2c3c(c(=O)oc2cc1OCC(=O)O)CCCC3`: the inhibition is 10%.
On the same count and under the same terms, under `CCCCOc1cc(OCCCC)c2c3c(c(=O)oc2c1)CCCC3` stands 34%.
In the case of `Cc1ccc(-n2cc3c(c(C#N)c2=N)CC(C)(C)CC3=O)cc1`, the call was inactive.
Take `COc1cc2c(cc1OC)C(Cc1ccc(O)cc1)N(C)CC2` (stereo unspecified): the inhibition is 1%.
In the case of `CCOC(=O)COc1cc2oc(=O)c3c(c2cc1CC)CCCC3`, the call was inactive.
As to `CC(=O)Oc1ccc(C2Nc3c(C(=O)O)ccc([N+](=O)[O-])c3C3C=CCC32)cc1` (stereo unspecified), the inhibition is 99% (active).
